# Out of some 310,000 compounds screened, about 14,000 (4.5%) showed an effect of 50% or more. Effects have a minus sign here. Only a selection was taken, and strong results are over-represented in it overall.
# Molecular target: human ether-à-go-go-related gene (hERG) potassium channel (human, UniProt Q12809)
# Assay: primary screen, population patch clamp on CHO cells stably expressing hERG; higher = less effect of the substance
# 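Further: peak tail current of the secondary pulse compared with the same well before compound.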
# Chain of human ether-à-go-go-related gene (hERG) potassium channel (Q12809 whole entry, looked up): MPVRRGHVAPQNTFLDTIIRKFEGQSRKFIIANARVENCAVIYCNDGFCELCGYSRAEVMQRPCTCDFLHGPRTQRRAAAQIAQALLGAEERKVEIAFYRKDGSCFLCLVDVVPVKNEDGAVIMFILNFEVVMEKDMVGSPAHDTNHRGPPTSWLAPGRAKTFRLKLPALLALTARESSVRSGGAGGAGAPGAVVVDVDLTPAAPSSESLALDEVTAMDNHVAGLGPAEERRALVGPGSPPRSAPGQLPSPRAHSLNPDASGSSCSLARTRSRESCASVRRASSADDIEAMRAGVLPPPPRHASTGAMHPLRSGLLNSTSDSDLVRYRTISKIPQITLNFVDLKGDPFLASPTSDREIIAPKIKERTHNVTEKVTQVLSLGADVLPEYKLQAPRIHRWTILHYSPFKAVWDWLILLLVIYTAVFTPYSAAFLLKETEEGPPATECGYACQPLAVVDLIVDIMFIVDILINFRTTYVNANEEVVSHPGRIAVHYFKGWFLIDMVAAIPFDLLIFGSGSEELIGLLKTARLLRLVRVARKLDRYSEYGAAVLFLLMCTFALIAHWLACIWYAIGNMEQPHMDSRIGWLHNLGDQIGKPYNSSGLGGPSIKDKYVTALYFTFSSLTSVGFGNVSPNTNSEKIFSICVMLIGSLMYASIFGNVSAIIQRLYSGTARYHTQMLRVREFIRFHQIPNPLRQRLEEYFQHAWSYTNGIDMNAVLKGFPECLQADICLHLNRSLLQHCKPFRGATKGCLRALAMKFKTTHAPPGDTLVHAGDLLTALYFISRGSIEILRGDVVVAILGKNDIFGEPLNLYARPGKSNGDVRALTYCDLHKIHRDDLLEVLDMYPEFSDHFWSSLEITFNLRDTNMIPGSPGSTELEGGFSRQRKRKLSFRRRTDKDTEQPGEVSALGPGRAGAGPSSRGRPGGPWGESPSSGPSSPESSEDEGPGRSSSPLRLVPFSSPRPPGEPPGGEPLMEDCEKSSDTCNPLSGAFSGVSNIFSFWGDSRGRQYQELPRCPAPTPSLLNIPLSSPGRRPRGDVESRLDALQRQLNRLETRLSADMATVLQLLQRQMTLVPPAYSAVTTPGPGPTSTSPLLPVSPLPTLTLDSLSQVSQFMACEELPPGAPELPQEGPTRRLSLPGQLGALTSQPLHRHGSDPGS
row,Structure (SMILES),"hERG current change (%, negative = inhibition) at 10uM [%]"
1,CN(C)CCNc1oc(-c2cccc(Cl)c2)nc1C#N,-36.2
2,Cc1ccc(Cl)cc1NC(=S)N(CCCN1CCN(C)CC1)Cc1cccs1,-61.7
3,O=C(NCCOc1ccccc1F)c1cc([N+](=O)[O-])ccc1N1CCOCC1,-45.1
4,O=C(O)c1ccc(Oc2ccc(C(F)(F)F)cn2)cc1,17.5
5,CC(C)CC(=O)Nc1ncnc2c1C(=O)CC(C)(C)C2,-0.157
6,Cc1ccc(Cl)cc1NC(=S)N(CCCN1CCN(C)CC1)Cc1ccco1,-52.3
7,Cc1ccc(OCC(=O)Nc2ccc3c(c2)nc(CCN2CCOCC2)n3C)cc1,-51.3
8,CCOC(=O)Cc1[nH]nc2c1C(c1cccc(OC)c1OC)C(C#N)=C(N)O2 (stereo not drawn),-0.21
9,COC(=O)c1cc(S(=O)(=O)NCc2cccs2)c[nH]1,19.1
10,COc1ccc(C(C)(C)C)cc1NC(=O)CN1C(=O)C(=O)N(Cc2ccco2)C1=O,2.86
11,COC(=O)c1cn(NC(=O)C2CCC(C(C)(C)C)CC2)c(=O)c2ccccc12 (stereo not drawn),13.7
12,NC(=O)COC(=O)CC(NC(N)=O)c1ccc(Cl)cc1 (stereo not drawn),17.6
13,COc1cc(C2=NOC(C(=O)NC3CCCCC3)C2)cc(OC)c1OC (stereo not drawn),-8.08
14,O=C(NCc1ccccc1)c1ccc(CS(=O)Cc2ccc(Cl)cc2)o1 (stereo not drawn),-62.5
15,CN(Cc1nccn1C)C(=O)CC1C(=O)NCCN1Cc1ccc(F)cc1Cl (stereo not drawn),-68.9
16,CCOCCCNC(=O)C1CCN(S(=O)(=O)c2ccc3nc4c(c(C(=O)O)c3c2)CCCCC4)CC1,49.4
17,CCN1C(=O)C(=C2C=C(C)N(Cc3ccco3)C(C)=C2)C(=O)N(CC)C1=S,-35
18,COc1ccccc1NS(=O)(=O)c1ccc(N/N=C(\C)C(C)C)c([N+](=O)[O-])c1,9.29
19,NS(=O)(=O)c1ccc(CCNC(=O)CCCCCn2c(=S)[nH]c3ccc(Br)cc3c2=O)cc1,9.32
20,Cl.OC(COc1ccc2c(c1)OCO2)CN1CCCC1 (stereo not drawn),5.48
21,CCCCCCCC1CC(/C(C)=N/NC(N)=O)OC1=O (stereo not drawn),-45.3
22,CC1CCc2ccccc2N1C(=N)N(C)C.Cl (stereo not drawn),3.44
23,COc1ccc(NC(=O)c2oc3ccccc3c2NC(=O)C2CCCO2)cc1OC (stereo not drawn),-17.8

row,Structure (SMILES),"hERG current change (%, negative = inhibition) at 10uM [%]"
1,COCCN(CCOC)S(=O)(=O)c1ccc(C(=O)Nc2nc(C)c(C(C)=O)s2)cc1,13
2,CC1(C)OC2CC3C4CC(F)C5=CC(=O)C=CC5(C)C4(F)C(O)CC3(C)C2(C(=O)CO)O1 (stereo not drawn),-7.01
3,O=C(Nc1ccc(F)cc1)C(c1ccccc1)N1CCN(CC(=O)N2CCCC2)CC1 (stereo not drawn),-65.3
4,Cc1nn(C(=O)c2ccco2)c(C)c1Sc1ccc(Br)cc1,-4.64
5,O=C1OC(c2ccc(Br)cc2)=N/C1=C\N1CCCCC1,22
6,COC(=O)c1cc2c(ccn2-c2ccc(F)cc2)n1CC(=O)OC(C)C,27.3
7,CCOS(=O)(=O)[O-].CC[n+]1c(/C=C/Nc2ccccc2)oc2ccc(OC)cc21,-77.2
8,Cn1c(=O)c2c(nc(CN3CCOCC3)n2CCc2ccccc2)n(C)c1=O,7.53
9,COc1ccc(C(=O)C2CCCN(Cc3cccn3-c3ccccn3)C2)c(C)c1 (stereo not drawn),-78.9
10,COc1ccc2c(c1)CCc1c(C(=O)Nc3c(C)n(C)n(-c4ccccc4)c3=O)noc1-2,4.63
11,CCOC(=O)c1nnn2c1nc(N1CCN(c3ccccc3)CC1)c1ccccc12,-62.4
12,NC(=S)c1cnn2c(-c3cccc(C(F)(F)F)c3)ccnc12,14.2
13,Cc1cccc(C)c1OCC(O)CNC(C)c1ccccc1.Cl (stereo not drawn),-13.7
14,Cc1ccc(-c2nc(CS(=O)CC(=O)NC3CCCC3)c(C)o2)cc1 (stereo not drawn),-13.3
15,O=C(c1cc(-c2ccccc2Cl)nc2ccccc12)N1CCC1,-12.4
16,Cc1nc2ccc([N+](=O)[O-])cc2c(=O)n1Cc1ccc(Br)cc1,7.76
17,Cc1ccc(Cl)cc1N1CCN(CC(=O)Nc2ccc3[nH]c(=O)[nH]c3c2)CC1,11.1
18,CCc1nnc(NC(=O)CCN2C(=O)CCC2=O)s1,-8.3
19,Cc1ccc(C(C)C)c(OCC(O)CN2CCN(CCO)CC2)c1.Cl (stereo not drawn),-13.9
20,Cc1cc(/C=C2\Cc3ccccc3C2=O)c(C)n1-c1ccccc1,1.62
21,COc1ccc(Cl)cc1NC(=O)CN1CCN(C(=O)N2CCOCC2)CC1,-38.8
22,Cc1nc2cc(NC(=O)N3CCC(c4ccccc4)C3)ccc2n1C (stereo not drawn),-52.4

# Source: PMC4336329 (PLoS ONE, 2015)
